# Screening data deposited in PubChem BioAssay by several laboratories.
# TROY NFkB inh: inhibitors of TROY-driven NF-kB signaling, primary screen, Q293 LMP1-TROYcd cells, NF-kB luciferase, uHTS. Q293 LMP1-TROYcd NF-kB luciferase reporter, 4 h. inhibition, % at 10 µM. AID 1347056, 2019. 360,000 compounds, 0.98% hits;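 active = compounds whose plate-normalised and pattern-corrected inhibition of the luciferase reporter signal at the single screening dose is 50% or more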
# TWEAK Fn14 block: inhibitors of TWEAK-Fn14 signaling, primary screen, luciferase reporter cells, uHTS | TWEAK-stimulated Fn14 reporter cells, luciferase luminescence, 8 h | inhibition, % at 10 µM | 360,000 compounds, 2% hits | AID 1159606, 2016; in the data active = inhibition above about 50%
# TRPM1 prom inh: inhibitors of MITF-dependent TRPM1 promoter reporter, primary screen, cell-based, SK-MEL-5, single point, luciferase; 330,000 compounds, 0.83% hits; inhibition, % at 12.5 µM; AID 488899, 2010; SK-MEL-5 TRPM1 promoter luciferase, 24 h;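 active = mean inhibition across replicates of 60% or more, whatever share of single replicates reaches that level; inconclusive = some that reach 60%, reason not given; inactive = mean inhibition across replicates below 60%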
# LMP1 NFkB inh: EBV LMP1-driven NF-kappaB luciferase reporter inhibitors, primary screen, cell-based, luminescence, single point | LMP1-induced NF-kappaB luciferase reporter cells | 350,000 compounds, 0.69% hits | inhibition, % at 12.5 µM; in the data active = inhibition above about 41%; inconclusive = no clear call, values can overlap the other calls;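 also: 0% = neutral control wells and 100% = reference inhibitor control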
# Peg3 prom inh: Peg3 promoter-driven luciferase inhibitors, primary screen, cell-based, HeLa, luciferase luminescence. HeLa PEG-Prom luciferase reporter, overnight. inhibition, % at 20 µM. 360,000 compounds, 1.7% hits. AID 588405, 2011;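 active = inhibition of at least 50% at 20 µM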
# Shn3 inh set2: reduction of Shn3 3'UTR firefly luciferase signal, primary screen, Schnurri-3 inhibitor project, cell-based, Clone20 osteoblasts, set 2; Clone20 osteoblast Shn3 3'UTR firefly luciferase, 24 h; inhibition, % at 12.5 µM; 360,000 compounds, 0.52% hits; AID 588674, 2011;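 active = mean inhibition of at least 75% with every replicate also reaching 75%; inconclusive = mean inhibition at least 75% but some replicate below; inactive = mean inhibition below 75%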;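 also: 0% = median of neutral control wells and 100% = pilot-screen positive control compound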
# * hit, by the source's call; ? = inconclusive; / = not tested or not shown. Only some compounds are listed: those with a hit (about 4.1% of all), similar ones and a draw of the others.
SMILES,TROY NFkB inh,TWEAK Fn14 block,TRPM1 prom inh,LMP1 NFkB inh,Peg3 prom inh,Shn3 inh set2
O=C(NCc1ccccc1Cl)[C@@H]1CCCN1S(=O)(=O)c1ccc(Cl)cc1,-4.4,-0.7,8.0,0.7,12.5,3.0
CCN1CCN(C(=O)c2ccc(OC)c(S(=O)(=O)Nc3ccc(C)cc3)c2)CC1,-0.4,2.4,-2.3,-1.7,1.4,2.2
Cc1cccc(OCC(=O)Nc2ccccc2N2CCCCC2)c1,-1.7,9.6,2.0,-4.7,13.4,-0.6
O=C(c1ccc(C(F)(F)F)cc1)N1CCC(=O)N([C@H](COCc2ccc(C(F)(F)F)cc2)Cc2ccccc2)CC1,-2.0,23.7,/,/,/,/
COCc1cc([C@@H]2C[C@H]3CN(c4ccccc4)C(=O)[C@]34CCCN24)ccc1OC,3.3,-18.3,-5.7,8.9,53.8*,-8.7
O=c1c2ccccc2sn1-c1ccccc1F,-47.0,-5.9,/,2.8,-2.6,7.4
CC(C)n1cnc2cc(NCc3nc4ccccc4n3C)ccc21,66.7*,60.2*,-9.2,-36.4,-187.4,-57.0
CCOC(=O)N1CCC(Nc2c(NCCCN(CC)c3cccc(C)c3)c(=O)c2=O)CC1,12.6,-18.3,/,3.8,22.4,15.0
COc1ccc(CNCC(O)COc2cccc3c2OC(C)(C)C3)cc1 (centres undefined),27.2,6.4,1.3,6.2,13.0,91.1*
CC[C@]12C(=O)N(C)C[C@H]([C@@H]3C(=O)N(C)C(=O)[C@@H]31)N2C(=O)c1ccccc1,29.0,-9.8,7.1,1.3,-3.9,3.7
CCC(=O)c1cn(CC(=O)NCc2cccnc2)c2ccccc12,-6.1,-8.4,2.1,-3.7,-5.2,-11.5
C=CCn1c(C)cc(C(=O)COC(=O)CNC(=O)c2ccccc2)c1C,85.4*,89.2*,-6.3,11.8,-6.8,23.5
COc1cccc2cc(C(=O)NCCN3CCOCC3)c(=O)oc12,-13.6,16.5,/,3.2,-21.5,-1.4
CC(C)c1nc(SCC(=O)Nc2cccc(C(F)(F)F)c2)c2c(=O)n(C)c(=O)n(C)c2n1,16.5,-9.3,/,15.5,14.8,85.5*
O=C(CN1CCCC1)N/N=C/c1c(O)ccc2ccccc12,14.1,4.7,37.6,26.7,31.5,91.0*
NS(=O)(=O)c1ccc(Sc2nc3ccccc3s2)c([N+](=O)[O-])c1,16.7,83.7*,-7.8,70.3*,36.6,/
CC(=O)c1c(C)[nH]c(C(=O)Nc2ccc(N3CCCCCC3)cc2)c1C,45.5,72.3*,/,8.3,10.0,10.9
CCOc1ccc2nc(N/C(N)=N/C(=S)Nc3ccc(C)c(C)c3)nc(C)c2c1,4.7,19.8,-5.9,1.0,-1.6,30.0
CC(OC(=O)C1=COCCO1)C(=O)c1ccc(C(C)(C)C)cc1 (centres undefined),-58.0,0.6,-25.9,-9.9,-34.6,-4.1
O=C(CCCn1c(=O)c2cccn2c2cccnc21)N1CCN(c2ccccc2F)CC1,11.0,-21.2,-0.3,6.5,13.9,-2.0
Oc1ccc(Nc2nc3ccccc3nc2Nc2ccc(O)cc2)cc1,-37.4,76.1*,65.8*,15.4,96.4*,55.3
COc1ccccc1NC(=O)C(C)OC(=O)CCCN=C1NS(=O)(=O)c2ccccc21 (centres undefined),20.3,-3.7,7.0,-1.0,0.8,19.3
COc1ccc(Cn2c(CCC(=O)Nc3ccc(C)c(C)c3)nc3cccnc32)cc1,-13.0,4.0,0.0,9.9,5.3,2.2
O=C(O)c1ccccc1C(=O)Nc1ccc(Oc2cccc3ccccc23)cc1,71.0*,87.8*,73.1*,23.5,20.4,6.0
COc1cc2c(cc1[N+](=O)[O-])-c1ccc([N+](=O)[O-])cc1C2=NO,14.1,20.6,/,-5.5,52.0*,-24.7
SMILES,TROY NFkB inh,TWEAK Fn14 block,TRPM1 prom inh,LMP1 NFkB inh,Peg3 prom inh,Shn3 inh set2
Cc1cc(C)n(CCC(=O)N/N=C/c2ccc(O)cc2)n1,9.0,6.5,-14.7,4.8,0.9,2.0
COc1ccccc1-c1cc(NC=O)c2ncc(-c3ccc(F)cc3)n2c1,24.8,55.3*,/,/,13.7,14.6
Cc1ccc(C)c(NC(=O)CSc2ccc(-c3ccco3)nn2)c1,14.1,-28.5,-7.4,-1.3,12.2,56.5
O=C1/C(=C/c2cccnc2)SC(=S)N1c1ccc(O)cc1,28.8,59.7*,9.2,-0.9,37.1,-1.0
O=C(Cn1nc(C(F)F)cc1C1CC1)N1CCCC1,4.1,14.2,7.5,-1.3,-10.8,-12.4
O=Cc1ccc(O)c2ncccc12,-11.6,16.9,63.0*,59.4*,39.4,70.4
N#Cc1ccsc1NC(=O)CSc1ncnc2ccccc12,56.0*,1.2,12.8,7.3,17.3,-0.7
NC(=O)CSc1nc2ccccc2c(=O)n1Cc1ccco1,2.6,2.7,12.3,-18.6,8.8,-5.8
Cn1nnnc1Sc1ncnc2scc(-c3ccc(-c4ccccc4)cc3)c12,4.0,78.3*,10.7,27.9,101.4*,36.0
CC1=NOC(=O)/C1=C\c1ccc(-c2ccc(Br)cc2)o1,73.0*,64.4*,79.3*,5.6,89.0*,41.4
O=C(OCc1cccc(Cl)c1)c1cc([N+](=O)[O-])ccc1N1CCOCC1,66.8*,1.8,-3.7,-22.1,27.9,7.2
O=C(N/N=C/c1ccncc1)c1ccccn1,-15.4,-12.9,-101.8,/,-85.0,-52.0
COCCn1c(SCC(=O)NCC2CCCO2)nc2c([nH]c3ccccc32)c1=O (centres undefined),19.7,3.4,21.5,-10.0,16.8,-0.5
CC(NC(=O)c1ccc(Cl)c(S(=O)(=O)NC2CC2)c1)c1ccco1 (centres undefined),4.7,9.0,/,-0.8,2.4,4.2
CN=c1scc(-c2ccco2)n1/N=C/c1ccc(O)c(O)c1,3.4,2.9,1.5,-55.0,-136.0,90.1*
Cc1ccc(-c2nc3nc4ccccc4nc3n2Cc2ccco2)cc1,73.6*,89.5*,-34.8,-8.6,-108.0,10.2
Cc1cc(=O)oc2c3c(cc(OCC(=O)N[C@@H](CC(C)C)C(=O)O)c12)OC(C)(C)CC3,-4.5,-6.2,-2.4,1.4,11.5,-3.3
Cc1ccc(C(=O)NCc2ccncc2)cc1S(=O)(=O)N1CCCCC1,-3.5,4.4,6.4,4.0,21.9,15.3
CCCOc1ccc(/C=N/Nc2cc(N3CCOCC3)ncn2)c(O)c1,38.7,-12.2,23.9,1.7,45.3,90.2*
